# GAA glycogen mod: GAA glycogen-cleavage inhibition or activation | Potency, µM (doses to about 76.4 µM), for inactives: at the highest dose activity change, negative = inhibition, most hits filed as inhibitors | recombinant GAA, glycogen substrate, Amplex Red glucose oxidase fluorescence | actives 0.38% (n = 300,000);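 further: potency means the concentration at half of the fitted maximal effect; 0% = full enzyme reaction and -100% = no-enzyme basal signal; the screen sought inhibitors and activators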
#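 qHTS, 1536-well; enzyme 4 nM final; cpd up to 77 uM; substrate bovine liver glycogen 30 ug; 50 mM citrate/phosphate pH 5.0, 0.01% Tween-20; 37 C, 40 min; Amplex Red detection 45 min RT; Hill fit → AC50.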
# aGal spleen mod: alpha-galactosidase A (human) modulation; Potency, µM (doses to about 80 µM), inactives show top-dose activity change, negative = inhibition, most hits filed as inhibitors; P06280; human spleen homogenate, 4MU-alpha-Gal fluorescence, 40 min; actives 0.008% (n = 240,000); AID 2107;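 further: potency means the concentration at half of the fitted maximal effect; 0% = enzyme with vehicle and -100% = no enzyme basal signal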
#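 qHTS titration in buffer at pH 5.0. Alpha-galactosidase activity in spleen homogenate was measured via 4-methylumbelliferone release from 1 mM fluorogenic substrate after 40 min at 37C and a pH 10 stop. AC50 came from Hill fits of control-normalized data.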
# GAA inhib: alpha-glucosidase (human) inhibition; P10253; purified human GAA, 4-MU-alpha-glucoside fluorescence; Potency, µM (series often up to 76.9 µM), without a hit: at the highest dose activity change, negative = inhibition, actives largely listed as inhibitors; actives 0.005% (n = 200,000); AID 1466;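 further: potency means the concentration at half of the fitted maximal effect; plate controls were uninhibited enzyme wells for no effect and no-enzyme background for full effect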
#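 Fluorescence at Ex 365/Em 440 nm from 4-methylumbelliferone reported enzyme activity after 20 min at room temperature. Reactions used 4 nM enzyme and 400 uM substrate at pH 5.0; curves fitted with the Hill equation.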
# GAA spleen mod: inhibitors or activators of human alpha-glucosidase in spleen homogenate; Potency, µM (titrated, usually from 79.9 µM), for inactives: at the top dose activity change, negative = inhibition, most hits filed as inhibitors; actives 0.006% (n = 240,000); human spleen homogenate, 4-MU-alpha-glucoside fluorescence; P10253;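 further: potency means the concentration at half of the fitted maximal effect; 0% = enzyme with vehicle and -100% = no enzyme basal signal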
#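 AC50 values come from Hill-equation fits of concentration-response data, normalized to no-enzyme and full-activity controls. Enzyme source: 1 ug human spleen homogenate; 1 mM fluorogenic 4-MU glucoside, pH 5.0 citrate buffer, 37 C, 40 min.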
# GLA inh pH 4.5: blocks human alpha-galactosidase A at pH 4.5; purified enzyme, 4-MU-alpha-Gal fluorescence, pH 4.5; AID 1467; activity change, negative = inhibition, % at 105 µM; 230,000 tested, under 10 active;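 further: 0% = full activity with enzyme and -100% = basal without enzyme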
# Target sequence (P06280 whole entry, looked up): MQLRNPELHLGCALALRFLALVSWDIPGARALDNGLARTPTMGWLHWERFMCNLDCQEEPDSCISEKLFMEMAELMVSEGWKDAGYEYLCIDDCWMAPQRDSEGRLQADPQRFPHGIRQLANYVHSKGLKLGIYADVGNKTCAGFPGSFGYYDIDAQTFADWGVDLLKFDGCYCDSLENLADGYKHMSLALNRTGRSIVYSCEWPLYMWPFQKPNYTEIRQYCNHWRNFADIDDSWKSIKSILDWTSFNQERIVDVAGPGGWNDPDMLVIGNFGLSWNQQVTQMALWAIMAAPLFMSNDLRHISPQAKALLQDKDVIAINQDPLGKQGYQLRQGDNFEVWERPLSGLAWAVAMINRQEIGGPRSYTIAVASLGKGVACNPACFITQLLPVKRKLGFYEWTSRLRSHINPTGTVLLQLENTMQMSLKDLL
# N370S GC mod: N370S glucocerebrosidase modulation, Gaucher chaperone candidate. P04062. N370S GC spleen homogenate, 4MU-glucoside fluorescence. Potency, µM (titrated, usually from 59.4 µM), without a hit: at the top dose activity change, negative = inhibition, actives largely listed as inhibitors. actives 0.092% (n = 330,000). AID 2101;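 further: potency means the concentration at half of the fitted maximal effect; 0% = full enzyme activity and -100% = no enzyme basal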
# An asterisk follows results filed as active; ? = inconclusive; · = no result given; [ ] = dose if it differs, or a comment. Rows were chosen to be rich in hits. Some 0.43% of all compounds tested hit in one or more screens of this group. The call rests on the fitted dose curve; in most records, active means well fitted curve in the direction sought with a large enough effect; inconclusive means small, poorly fitted or top-dose-only effect, or another doubt; inactive means no such curve, though single readings can be large; an effect the other way counts as inactive or inconclusive.
SMILES,GAA glycogen mod,aGal spleen mod,GAA inhib,GAA spleen mod,GLA inh pH 4.5,N370S GC mod
CCCCc1nc2c(c3c1C[C@H](C)OC3)CN(C(=O)Nc1ccc(OC)cc1)CC2,·,-2%[17.5 µM],·,0%[17.4 µM],0,6%[12.8 µM]
C/C=C(/C)C(=O)O[C@H]1C[C@@]2(C)O[C@H]2[C@@H](OC(C)=O)C2(C)CC[C@@](O)(C(C)C)C12 (stereo partly drawn),·,-5%,·,1%,·,2%
CNC(=O)CN1C(=O)c2cccc3cccc1c23,6%,-11%,-1%,-13%,-1,3%
Cc1ccsc1C=Nc1c(C)n(C)n(-c2ccccc2)c1=O,3.1µM*,12%,6%,2%,-10,4%
c1ncc(CCCC2CCNCC2)[nH]1,·,1%,·,6%,·,0%
O=C(Cc1ccccc1)NNc1ccc2ccccc2c1,25µM*,-1%,-3%,0%,-4,4%
COc1cc(C(=O)OCCC(C)C)cc(OC)c1O,11µM*,-1%,-10%,1%,-16,4%
Cc1ccc(CNc2ccc(N3CCOCC3)cc2)s1,28µM*,0%,-3%,-3%,5,-6%
Cc1ccn2c(Nc3ccc4c(c3)OCO4)c(-c3ccc(Cl)cc3)nc2c1,-13%[76.3 µM],·,·,·,·,·
CCOC(=O)Cn1cnc2c(nnn2-c2ccc(F)cc2)c1=O,50µM*,·,·,·,·,-2%
COc1cc(/C=N/Nc2ccccc2C(F)(F)F)ccc1O,35µM*,-14%,-5%,?,0,-6%
COC(=O)c1[nH]c2ccccc2c1NC(=O)Oc1ccccc1,-17%,0%,-1%[15.4 µM],-1%,-3,-6%
C=CC1=C2C=C(C3CC3)N(C3CCCCC3)C=C2C(=O)C(C)(OC(=O)c2ccco2)C1=O (stereo not drawn),·,-3%[17.5 µM],·,6%[17.4 µM],6,-6%[12.8 µM]
Cc1ccc(Nc2nc(-c3c(C)nc4ncccn34)cs2)cc1,?,-3%,4%,-5%,-6,-12%
COc1cc(C2C3=C(CCCC3=O)Nc3[nH]n(-c4ccccc4)c(=O)c32)ccc1O (stereo not drawn),28µM*,?,3%,-12%,-20,-11%
CC(C)=CCC[C@](C)(O)C1CC[C@]2(C)[C@@H]1CC[C@@H]1[C@@]3(C)CCC(=O)C(C)(C)[C@@H]3CC[C@]12C (stereo partly drawn),·,4%,·,0%,·,-1%
CC(=O)c1ccc(N2CCN(S(=O)(=O)c3ccc4c(c3)NC(=O)CO4)CC2)cc1,-1%[76.3 µM],·,·,·,·,8%
COc1cc(/C=N/Nc2ccccn2)cc(OC)c1O,18µM*,-8%,-6%,-9%,-12,19%
COc1cc(/C=N/NC(=O)NC2CCCCC2)ccc1O,25µM*,-3%,·,2%,-10,?
Cc1cc(C)c2c(=O)n(-c3ccccc3)[nH]c2n1,-25%,-6%,-3%,-6%,8,-16%
c1ccc2c(c1)Nc1ccncc1S2,18µM*,-12%,·,2%,0,-1%
C[C@@]12CC[C@H]3OC(=O)C=C3C1CC[C@@]13CC(CCC12)[C@](CO)(O[C@H]1O[C@H](CO)[C@@H](O)[C@H](O)[C@H]1O)C3 (stereo partly drawn),·,·,·,·,·,18µM*
COC(=O)[C@H](COC(C)(C)C)NC(=O)O[C@@H]1C(=O)c2cc(OC)ccc2O[C@H]1c1cccc(OC)c1,·,3%,·,2%,-10,-15%
CCCCn1c(SCC(=O)c2ccc(O)c(O)c2)nc2ccsc2c1=O,28µM*,-2%,-6%,2%,2,-14%
CC1=C(C(=O)Nc2cccnc2)C(c2ccc(Cl)cc2)n2nc(SCc3ccccc3)nc2N1 (stereo not drawn),25µM*,·,·,·,·,·
SMILES,GAA glycogen mod,aGal spleen mod,GAA inhib,GAA spleen mod,GLA inh pH 4.5,N370S GC mod
COc1cc(Cn2c(-c3ccc(O)c(OC)c3)nc3ccccc32)ccc1O,28µM*,7%,·,4%,1,-8%
N#C/C(=N/Nc1ccc(OC(F)(F)F)cc1)C(N)=S,?,0%,-18%,-4%,-4,-11%
CCC(C)(C)OC,·,-18%,·,-4%,·,8%
CCOC(=O)CNc1c(-c2ccc(O)cc2)nc2ccc(Cl)cn12,22µM*,1%,9%,-7%,-12,?
COc1ccc(NC2CC(=O)NC2=O)cc1 (stereo not drawn),11µM*,1%,-4%,-1%,14,8%
CSCC[C@H](NC(=O)[C@H](CC(C)C)NC(=O)[C@H](Cc1c[nH]c2ccccc12)NC(=O)[C@H](CCC(N)=O)NC(=O)[C@@H](NC(=O)[C@H](Cc1ccccc1)NC(=O)[C@H](CC(=O)O)NC(=O)[C@H](CCC(N)=O)NC(=O)[C@H](C)NC(=O)[C@H](CCCNC(=N)N)NC(=O)[C@H](CCCNC(=N)N)NC(=O)[C@H](CO)NC(=O)[C@H](CC(=O)O)NC(=O)[C@H](CC(C)C)NC(=O)[C@H](Cc1ccc(O)cc1)NC(=O)[C@H](CCCCN)NC(=O)[C@H](CO)NC(=O)[C@H](Cc1ccc(O)cc1)NC(=O)[C@H](CC(=O)O)NC(=O)[C@H](CO)NC(=O)[C@@H](NC(=O)[C@H](Cc1ccccc1)NC(=O)[C@@H](NC(=O)CNC(=O)[C@H](CCC(N)=O)NC(=O)[C@H](CO)NC(=O)[C@@H](N)Cc1cnc[nH]1)[C@@H](C)O)[C@@H](C)O)C(C)C)C(=O)N[C@@H](CC(N)=O)C(=O)N[C@H](C(=O)O)[C@@H](C)O,·,0%,·,5%,·,-1%
O=C1NN(c2ccc(F)c(Cl)c2)C(=O)/C1=C\c1cccc(OC(=O)c2cccs2)c1,?,8%,-2%,4%,1,-9%
C=C(C)C(=O)OCC(C)O (stereo not drawn),·,6%,·,5%,·,-1%
COC(=O)c1[nH]c2ccc(C)cc2c1NS(=O)(=O)c1ccc(F)cc1,10µM*,8%,8%,-5%,8,-36%
C(=N\Nc1nc2ccccc2[nH]1)/c1cccc2cccnc12,35µM*,0%,-13%,-6%,2,-29%
COC(=O)N1C2=C(c3ccccc3[C@@H]1CC(=O)Nc1ccc3ccc4cccc5ccc1c3c45)[C@@H]1C(=O)N(c3ccccc3)C(=O)[C@@H]1[C@H](C)C2,·,19%[17.5 µM],·,16%[17.4 µM],2,-4%[12.8 µM]
COc1cccc(-c2nc(NCc3ccc(OC)cc3OC)c3ccccc3n2)c1,·,1%,·,11%,·,?
CCN1CCCc2cc(CN(CCN3CCOCC3)C(=S)Nc3ccc(OC)c(OC)c3)ccc21,?,6%,-4%,0%,0,-20%
CCOc1cc(CNCCO)cc(Br)c1OCc1ccc(Cl)cc1Cl,-4%,-4%,-15%,-9%,-3,10µM*
Cc1ccc(/C=N/Nc2nc3ccccc3[nH]2)s1,28µM*,5%,-6%,2%,-7,-21%
O=C1CC(N2CCN(c3ccc(O)cc3)CC2)C(=O)N1c1ccc2c(c1)OCO2 (stereo not drawn),16µM*,-6%,12%,3%,0,-8%
O=C(NNC(=S)Nc1ccc(Br)cc1)c1cccnc1,50µM*,·,·,·,·,-5%
COc1ccc(C2=Nn3c(nnc3-c3ccc(OC)cc3OC)SC2)cc1,·,3%,·,-1%,·,0%
COc1ccc(S(=O)(=O)N2CCC(C(=O)Nc3ccc(Oc4ccccc4)cc3)CC2)cc1OC,11µM*,·,·,·,·,·
CSc1ccccc1NC(=O)CN(C)CC(=O)NCc1ccccc1,5%,35µM*,1%,?,12,29%

# Source: PubChem (National Center for Advancing Translational Sciences (NCATS))
